# PubChem BioAssay
# Some of the results follow. The source made the active and inactive calls.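 The calls were made as follows, unless noted: active = mean inhibition above about 50% in the one-dose retest (limit read from the data); inactive = the rest.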
# Tests used:
# [1] = target: Sentrin-specific protease 8 (Homo sapiens) (UniProt Q96LD8); test: human SENP8 peptidase blockers, hit retest – biochemical, luminescence, single concentration, confirmation (AID 488912;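 active = mean inhibition across replicates above about 50%, limit read from the data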); conditions: Recombinant SENP8, Z-RLRGG-aminoluciferin luminescence, 60 min; at 12.5 µM; stronger effect = higher value
# [2] = target: Sentrin-specific protease 6 (Homo sapiens) (UniProt Q9GZR1); test: inhibition of human SENP6 catalytic domain – biochemical, luminescence, single concentration, confirmation (AID 488915); conditions: recombinant SENP6, Z-RLRGG-aminoluciferin luminescence; at 12.5 µM; stronger effect = higher value
# [3] = target: Sentrin-specific protease 7 (Homo sapiens) (UniProt Q9BQF6); test: human SENP7 peptidase blockers, hit retest – biochemical, luminescence, single concentration, confirmation (AID 488917); conditions: recombinant SENP7, Z-RLRGG-aminoluciferin luminescence, 40 min; at 12.5 µM; stronger effect = higher value
# [4] = target: Caspase-3 (Homo sapiens) (UniProt P42574); test: human caspase-3 activity blockade, out-of-family – biochemical, single concentration, selectivity assay for SENP inhibitor project, confirmation (AID 488918;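 active = mean inhibition above about 50%, limit read from the data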;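 also: plate controls were enzyme with DMSO for no effect and wells without caspase-3 for full effect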); conditions: purified caspase-3, Z-DEVD-aminoluciferin luminescence, 60 min; at 12.5 µM; stronger effect = higher value
# [5] = Ultra-Glo luciferase signal interference – biochemical, single concentration, SENP8 reaction pre-completed, artefact control for SENP inhibitor project, confirmation (AID 488919;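 active = mean inhibition above about 50% when retested at one dose, limit read from the data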;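 also: plate controls were DMSO wells with completed reaction for no effect and substrate without enzyme for full effect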); conditions: Pre-incubated SENP8/Z-RLRGG-aminoluciferin, luciferase luminescence interference; at 12.5 µM; stronger effect = higher value
# [6] = target: Tumor necrosis factor receptor superfamily member 10B (Homo sapiens) (UniProt O14763); test: viability loss of caspase-8 NB7 cells with TRAIL – with/without TRAIL, luminescence panel, confirmation (AID 651596; in the data active = activity above about 50%); conditions: NB7 neuroblastoma + caspase-8, TRAIL sensitization, NB7 Caspase-8, with TRAIL, mean of runs, at 10 µM, stronger effect = higher value
# [7] = as above; conditions: NB7 neuroblastoma + caspase-8, without TRAIL, NB7 Caspase-8, without TRAIL, mean of runs, at 10 µM
# [8] = apoptosome-driven caspase-3 activation blockers – biochemical, fluorescence, DEVD-Rh110, 20 µM, confirmation (AID 504614;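 active = mean inhibition of at least 40% at 20 µM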;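 also: plate controls were DMSO wells for no effect and DEVD-CHO caspase inhibitor control wells for full effect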); conditions: reconstituted apoptosome, caspase-3 DEVD-Rh110 fluorescence; at 20 µM; stronger effect = higher value
# [9] = detection-step artefacts after completed caspase reaction – biochemical, fluorescence, Rh110, 20 µM, artefact control for Apaf-1 inhibitor project, confirmation (AID 504615;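 active = signal rise of 40% or more at 20 µM, treated as a fluorescence artifact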); conditions: quenched caspase reaction, at 20 µM, stronger effect = higher value
# [10] = fluorescence interference of Apaf-1 inhibitor hits, dose response, artefact control for Apaf-1 inhibitor project (AID 588538; call rule not given here); conditions: fluorescence interference counterscreen, Apaf-1 assay format
# [11] = NF-kB reporter suppression in CF airway cells – cell-based, GFP fluorescence, single concentration, confirmation (AID 602472; in the data active = inhibition above about 40%;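 also: stimulus PAF is a Pseudomonas aeruginosa filtrate and not platelet activating factor; plate controls were DMSO wells with stimulus for no effect and unstimulated DMSO wells for full effect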); conditions: KKLEB CF airway cells, PAF-induced NF-kB-GFP fluorescence, overnight; at 5 µM; stronger effect = higher value
# [12] = NFkB reporter suppression in cystic fibrosis bronchial cells – cell-based, uHTS hits, panel, cytotoxicity readout, dose response (AID 624344); conditions: CF bronchial epithelial cells, PAF-induced NFkB reporter inhibition, with PAF, run 1; at 79 µM (top of the series) unless noted
# [13] = as above; conditions: CF bronchial epithelial cells, PAF-induced NFkB reporter inhibition, with PAF, run 2; at 79 µM (top of the series) unless noted
# [14] = target: Protein Mdm4 (Homo sapiens) + E3 ubiquitin-protein ligase Mdm2 (Homo sapiens) (UniProt O15151+Q00987); test: human Mdm2/MdmX binding disruption – cell-based, luminescence, single concentration, set 2, confirmation (AID 504601;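 active = mean inhibition of the luminescence signal across two replicates at or above 26 percent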); conditions: SaOS-2 split-luciferase Mdm2/MdmX complementation, at 8 µM, stronger effect = higher value
# [15] = Brca1-Bard1 BiLC signal decrease – luminescence, single concentration, counter-screen for Mdm2/MdmX interaction inhibitor project, confirmation (AID 504668; call rule not given here); conditions: Brca1/Bard1 bimolecular luciferase complementation counterscreen, at 8 µM, stronger effect = higher value
# [16] = inhibition of PEG-3 promoter luciferase signal – cell-based, HeLa, luciferase reporter, single concentration, confirmation (AID 602417;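 active = at 20 µM dose, 40% or more inhibition averaged across four replicates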); conditions: HeLa PEG-Prom luciferase reporter, luminescence, overnight; at 20 µM; stronger effect = higher value
# [17] = HIF-2a driven luciferase blockers, single dose – luminescence, 786-0 RCC cells, confirmation (AID 651580;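 active = mean inhibition across four replicates of at least 40 percent at the single tested concentration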); conditions: HIF-2a luciferase reporter luminescence, overnight, at 18.8 µM, stronger effect = higher value
# [18] = HIF-1a luciferase reporter signal reduction – MiaPaCa-2 cells, single concentration, counter-screen for HIF-2a inhibitor project, confirmation (AID 651589;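 active = mean inhibition of the reporter signal across four replicates at the single tested dose of 50% or more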); conditions: MiaPaCa-2 HIF-1a luciferase reporter, desferoxamine, overnight; at 18.8 µM; stronger effect = higher value
# [19] = target: PEG-3 (UniProt Q6IN02); test: inhibition of PEG-3 promoter-driven reporter – cell-based, HeLa, luciferase, CREF/GAPDH counter-screen panel, dose response (AID 624167); conditions: CREF/GAPDH counter-screens; HeLa PEG-Prom luciferase reporter, overnight, run 1, dose range 1, at 100 µM (top of the series) unless noted
# [20] = target: PEG-3 (UniProt Q6IN02); test: as above; conditions: CREF/GAPDH counter-screens; HeLa PEG-Prom luciferase reporter, overnight, run 2, dose range 1, at 100 µM (top of the series) unless noted
# [21] = tested on: Rat fibroblasts (CREF); test: as above; conditions: CREF/GAPDH counter-screens; run 1, dose range 1, at 100 µM (top of the series)
# [22] = tested on: Rat fibroblasts (CREF); test: as above; conditions: CREF/GAPDH counter-screens; run 2, dose range 1, at 100 µM (top of the series)
# Sequence of Sentrin-specific protease 7 (Homo sapiens) (Q9BQF6 706-1050 limits assumed): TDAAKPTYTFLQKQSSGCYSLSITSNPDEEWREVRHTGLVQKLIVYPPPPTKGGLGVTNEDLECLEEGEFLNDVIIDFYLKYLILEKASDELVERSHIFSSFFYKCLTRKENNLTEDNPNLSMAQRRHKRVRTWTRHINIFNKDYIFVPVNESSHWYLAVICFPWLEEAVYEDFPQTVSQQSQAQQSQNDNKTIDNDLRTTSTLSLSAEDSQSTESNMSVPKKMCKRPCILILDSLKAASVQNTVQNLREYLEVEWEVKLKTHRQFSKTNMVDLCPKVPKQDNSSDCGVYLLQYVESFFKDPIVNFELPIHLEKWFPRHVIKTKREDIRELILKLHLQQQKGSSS
# Sequence of Sentrin-specific protease 6 (Homo sapiens) (Q9GZR1 628-1112 limits assumed): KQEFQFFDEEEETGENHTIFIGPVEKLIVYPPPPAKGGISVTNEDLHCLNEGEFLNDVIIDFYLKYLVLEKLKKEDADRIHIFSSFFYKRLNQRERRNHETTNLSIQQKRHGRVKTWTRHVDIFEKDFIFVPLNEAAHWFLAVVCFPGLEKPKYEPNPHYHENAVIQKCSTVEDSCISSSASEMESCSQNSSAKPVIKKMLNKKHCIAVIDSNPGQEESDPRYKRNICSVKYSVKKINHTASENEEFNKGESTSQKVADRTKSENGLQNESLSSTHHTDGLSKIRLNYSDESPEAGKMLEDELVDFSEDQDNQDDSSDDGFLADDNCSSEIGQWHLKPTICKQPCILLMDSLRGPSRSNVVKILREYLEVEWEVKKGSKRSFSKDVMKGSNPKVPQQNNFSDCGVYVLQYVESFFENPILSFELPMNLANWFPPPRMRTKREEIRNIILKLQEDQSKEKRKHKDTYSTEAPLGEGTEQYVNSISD
# Sequence of Sentrin-specific protease 8 (Homo sapiens) (Q96LD8 whole entry, looked up, the tested form may be a part): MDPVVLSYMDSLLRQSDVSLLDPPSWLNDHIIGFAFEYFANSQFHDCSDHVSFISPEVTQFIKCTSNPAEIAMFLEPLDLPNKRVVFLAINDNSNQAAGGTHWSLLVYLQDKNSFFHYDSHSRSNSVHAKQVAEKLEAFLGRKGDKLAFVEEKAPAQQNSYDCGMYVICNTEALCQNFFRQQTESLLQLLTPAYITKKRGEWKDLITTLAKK
# Sequence of Caspase-3 (Homo sapiens) (P42574 28-227 limits assumed): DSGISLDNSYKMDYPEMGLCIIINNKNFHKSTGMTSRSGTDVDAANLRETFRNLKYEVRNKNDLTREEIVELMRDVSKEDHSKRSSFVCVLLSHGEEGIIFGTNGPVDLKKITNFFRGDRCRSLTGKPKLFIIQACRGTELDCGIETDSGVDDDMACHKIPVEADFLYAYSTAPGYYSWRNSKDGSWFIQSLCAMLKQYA
# Sequence of Protein Mdm4 (Homo sapiens) + E3 ubiquitin-protein ligase Mdm2 (Homo sapiens) (O15151 whole entry, looked up): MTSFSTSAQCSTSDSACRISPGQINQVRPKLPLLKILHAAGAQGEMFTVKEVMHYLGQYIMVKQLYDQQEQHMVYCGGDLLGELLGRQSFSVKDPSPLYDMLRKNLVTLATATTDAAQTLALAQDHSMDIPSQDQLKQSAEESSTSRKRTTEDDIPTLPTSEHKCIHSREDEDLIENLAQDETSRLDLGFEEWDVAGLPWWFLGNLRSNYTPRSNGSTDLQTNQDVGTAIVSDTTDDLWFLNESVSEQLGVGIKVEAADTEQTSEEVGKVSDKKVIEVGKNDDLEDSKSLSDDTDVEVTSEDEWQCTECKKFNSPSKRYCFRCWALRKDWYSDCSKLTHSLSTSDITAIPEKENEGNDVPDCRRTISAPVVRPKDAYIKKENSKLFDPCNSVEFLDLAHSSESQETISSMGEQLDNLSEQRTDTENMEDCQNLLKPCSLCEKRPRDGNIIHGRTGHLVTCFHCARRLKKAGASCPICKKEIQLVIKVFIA
# Sequence of Protein Mdm4 (Homo sapiens) + E3 ubiquitin-protein ligase Mdm2 (Homo sapiens) (Q00987 whole entry, looked up): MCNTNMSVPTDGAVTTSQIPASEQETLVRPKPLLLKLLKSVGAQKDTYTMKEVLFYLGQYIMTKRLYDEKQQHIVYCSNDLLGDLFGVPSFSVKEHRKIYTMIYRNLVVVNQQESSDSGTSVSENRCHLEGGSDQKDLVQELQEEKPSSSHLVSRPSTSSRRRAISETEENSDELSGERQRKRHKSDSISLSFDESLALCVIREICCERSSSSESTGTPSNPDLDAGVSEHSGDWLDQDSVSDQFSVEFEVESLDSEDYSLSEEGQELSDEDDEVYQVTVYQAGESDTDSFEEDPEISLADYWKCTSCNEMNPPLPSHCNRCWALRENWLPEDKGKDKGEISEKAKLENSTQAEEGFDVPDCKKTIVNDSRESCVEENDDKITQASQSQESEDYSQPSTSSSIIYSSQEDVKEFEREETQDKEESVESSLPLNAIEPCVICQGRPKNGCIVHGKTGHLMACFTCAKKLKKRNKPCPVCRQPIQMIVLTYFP
# Sequence of Tumor necrosis factor receptor superfamily member 10B (Homo sapiens) (O14763 whole entry, looked up): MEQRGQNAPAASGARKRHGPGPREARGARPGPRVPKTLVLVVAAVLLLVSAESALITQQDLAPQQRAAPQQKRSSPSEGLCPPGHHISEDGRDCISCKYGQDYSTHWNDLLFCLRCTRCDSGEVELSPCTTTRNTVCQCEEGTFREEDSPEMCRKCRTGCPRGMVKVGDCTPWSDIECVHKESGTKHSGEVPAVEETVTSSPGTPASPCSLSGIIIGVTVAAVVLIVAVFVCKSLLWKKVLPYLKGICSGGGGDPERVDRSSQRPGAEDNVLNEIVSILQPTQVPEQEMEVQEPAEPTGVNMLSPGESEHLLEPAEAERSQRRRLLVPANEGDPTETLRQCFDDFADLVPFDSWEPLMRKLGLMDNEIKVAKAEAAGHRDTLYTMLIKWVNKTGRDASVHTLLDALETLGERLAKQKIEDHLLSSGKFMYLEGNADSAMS
# Sequence of PEG-3 (Q6IN02 whole entry, looked up): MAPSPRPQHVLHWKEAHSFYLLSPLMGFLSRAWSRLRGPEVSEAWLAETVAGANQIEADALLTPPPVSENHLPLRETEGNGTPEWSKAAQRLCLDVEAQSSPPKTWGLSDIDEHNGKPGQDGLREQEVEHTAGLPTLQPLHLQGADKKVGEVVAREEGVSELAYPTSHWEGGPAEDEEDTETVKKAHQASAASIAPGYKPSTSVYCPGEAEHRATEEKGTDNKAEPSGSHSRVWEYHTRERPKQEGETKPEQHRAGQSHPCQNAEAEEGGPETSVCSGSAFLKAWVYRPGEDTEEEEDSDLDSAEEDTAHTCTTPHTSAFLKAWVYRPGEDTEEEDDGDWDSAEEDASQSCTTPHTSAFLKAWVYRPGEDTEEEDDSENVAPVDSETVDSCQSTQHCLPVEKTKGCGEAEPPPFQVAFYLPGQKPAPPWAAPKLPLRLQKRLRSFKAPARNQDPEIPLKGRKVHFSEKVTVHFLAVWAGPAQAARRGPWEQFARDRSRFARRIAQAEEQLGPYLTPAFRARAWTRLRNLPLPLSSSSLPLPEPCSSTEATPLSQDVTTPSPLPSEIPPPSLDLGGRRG
compound,measurement,setting,value
O=c1[nH]c(/C=C/c2cccc(Br)c2)nc2ccccc12,inhibition,[1],2.7% (inactive)
same,inhibition,[2],1.4% (inactive)
same,inhibition,[3],12.3% (inactive)
same,inhibition,[4],17.6% (inactive)
same,inhibition,[5],1% (inactive)
COc1ccc2nc(Nc3nc4cc5c(cc4s3)OCCO5)sc2c1,inhibition,[1],20.4% (inactive)
same,inhibition,[2],63% (active)
same,inhibition,[3],71.6% (active)
same,inhibition,[4],31.8% (inactive)
same,inhibition,[5],24.3% (inactive)
O=C(Nc1ccccc1)Nc1ccccc1C(=O)NCc1ccco1,inhibition,[1],2.7% (inactive)
same,inhibition,[2],60.7% (active)
same,inhibition,[3],85.6% (active)
same,inhibition,[4],63.9% (active)
same,inhibition,[5],66.7% (active)
COc1cc(C#Cc2ccc3cc(CCCO)oc(=O)c3c2)cc(OC)c1,inhibition,[1],56.9% (active)
same,inhibition,[2],72.2% (active)
same,inhibition,[3],86.6% (active)
same,inhibition,[4],42.7% (inactive)
same,inhibition,[5],15.2% (inactive)
CC(=C/c1ccccc1)/C=N/NC(=O)c1cc(C)oc1C,inhibition,[1],14.3% (inactive)
same,inhibition,[2],46.8% (inactive)
same,inhibition,[3],23.5% (inactive)
same,inhibition,[4],86.4% (active)
same,inhibition,[5],-2.7% (inactive)
same,activity,[6],58.5%
same,activity,[7],63.6%
CCOC(=O)c1ccc(Nc2cc3ccccc3c(=O)[nH]2)cc1,inhibition,[1],28.7% (inactive)
same,inhibition,[2],63.5% (active)
same,inhibition,[3],31.6% (inactive)
same,inhibition,[4],9.8% (inactive)
same,inhibition,[5],-2.7% (inactive)
same,inhibition,[8],62.4% (active)
same,activation (fluorescence interference),[9],11.7% (inactive)
same,IC50,[10],> 100 µM (inactive)
CC(=O)N(C1=C(Cl)C(=O)c2ccccc2C1=O)c1ccc(C(=O)O)cc1,inhibition,[1],81.7% (active)
same,inhibition,[2],91% (active)
same,inhibition,[3],55.3% (active)
same,inhibition,[4],6.3% (inactive)
same,inhibition,[5],4% (inactive)
same,inhibition,[8],95% (active)
same,activation (fluorescence interference),[9],9.87% (inactive)
same,IC50,[10],> 100 µM (inactive)
CC(C)n1cnc2c(NCc3ccccc3)cc(OCC3CCN(C)CC3)cc21,inhibition,[1],57.7% (active)
same,inhibition,[2],75.3% (active)
same,inhibition,[3],35.5% (inactive)
same,inhibition,[4],6.2% (inactive)
same,inhibition,[5],-4.2% (inactive)
same,inhibition,[8],78.1% (active)
same,activation (fluorescence interference),[9],-0.65% (inactive)
same,IC50,[10],> 100 µM (inactive)
C(=N\Nc1ccc2ccccc2n1)/c1ccc2c(c1)OCO2,inhibition,[1],97.7% (active)
same,inhibition,[2],98.3% (active)
same,inhibition,[3],102% (active)
same,inhibition,[4],93.2% (active)
same,inhibition,[5],71.3% (active)
same,activity,[6],51.5%
same,activity,[7],31.6%
COc1ccc(-c2cn3ccsc3n2)cc1,inhibition,[1],55.5% (active)
same,inhibition,[2],51.2% (active)
same,inhibition,[3],81.3% (active)
same,inhibition,[4],74.4% (active)
same,inhibition,[5],56.3% (active)
same,activity,[6],64.2%
same,activity,[7],54.6%
O=C(Nc1ccn(Cc2ccccc2)n1)c1n[nH]c([N+](=O)[O-])c1Cl,inhibition,[1],96.4% (active)
same,inhibition,[2],97.3% (active)
same,inhibition,[3],102% (active)
same,inhibition,[4],96.2% (active)
same,inhibition,[5],96.7% (active)
same,activity,[6],64.8%
same,activity,[7],63%
COc1cccc(C(=O)Nc2ccc(N3CCCC3)cc2)c1,inhibition,[1],95% (active)
same,inhibition,[2],99.7% (active)
same,inhibition,[3],104% (active)
same,inhibition,[4],99.5% (active)
same,inhibition,[5],86.3% (active)
same,activity,[6],46.8%
same,activity,[7],54%
Cn1c(NC(=O)c2ccccc2)nc2ccccc21,inhibition,[1],55.5% (active)
same,inhibition,[2],61.6% (active)
same,inhibition,[3],89.8% (active)
same,inhibition,[4],83.7% (active)
same,inhibition,[5],65.2% (active)
same,activity,[6],50.4%
same,activity,[7],61.1%
O=C(Nc1nnc(S(=O)(=O)N2CCCCCC2)s1)c1cccc(Br)c1,inhibition,[1],42.1% (inactive)
same,inhibition,[2],31.9% (inactive)
same,inhibition,[3],21.7% (inactive)
same,inhibition,[4],28.6% (inactive)
same,inhibition,[5],29.4% (inactive)
same,inhibition,[11],77.4% (active)
same,inhibition,[12],83%
same,inhibition,[13],68.3%
CC[C@]1(C(=O)OC)[C@H]2C(=O)N(Cc3ccccc3)C(=O)[C@H]2[C@H]2CN=C(SCc3ccc(Cl)cc3)N21,inhibition,[14],103% (active)
Cc1cnc(NC(=O)c2ccccn2)s1,inhibition,[1],74.2% (active)
same,inhibition,[2],75.6% (active)
same,inhibition,[3],92.3% (active)
same,inhibition,[4],91.7% (active)
same,inhibition,[5],67.2% (active)
same,activity,[6],63.5%
same,activity,[7],64.5%
Cc1cccc(NC(=O)/C=C/c2ccc3c(c2)OCO3)n1,inhibition,[1],81.3% (active)
same,inhibition,[2],81% (active)
same,inhibition,[3],95.8% (active)
same,inhibition,[4],87.1% (active)
same,inhibition,[5],73% (active)
same,activity,[6],80.4%
same,activity,[7],75.4%
CC[C@]1(C(=O)OC)[C@H]2C(=O)N(Cc3ccccc3)C(=O)[C@H]2[C@H]2CN=C(SCc3ccc(C#N)cc3)N21,inhibition,[14],102% (active)
O=C(CCCN1C(=O)/C(=C/c2ccccc2)SC1=S)Nc1ccc(O)cc1,inhibition,[14],80.2% (active)
CN(c1ccc2nc3ccccc3c(=O)n2n1)C1CCCCC1,inhibition,[1],94.2% (active)
same,inhibition,[2],94.5% (active)
same,inhibition,[3],101% (active)
same,inhibition,[4],96.3% (active)
same,inhibition,[5],77.2% (active)
same,inhibition,[15],27.7% (active)
same,inhibition,[16],78.8% (active)
same,inhibition,[17],91.2% (active)
same,inhibition,[18],97.8% (active)
same,inhibition,[19],98.5%
same,inhibition,[20],86.2%
same,inhibition,[21],98.4%
same,inhibition,[22],98.9%
O=C(CSC(=S)N1CCOCC1)c1ccccc1,inhibition,[1],79.2% (active)
same,inhibition,[2],77.6% (active)
same,inhibition,[3],94.1% (active)
same,inhibition,[4],88.1% (active)
same,inhibition,[5],77% (active)
same,activity,[6],46.8%
same,activity,[7],55.2%
CCOc1ccc(-c2nnc(-c3ccco3)o2)cc1,inhibition,[1],5.3% (inactive)
same,inhibition,[2],72.1% (active)
same,inhibition,[3],79% (active)
same,inhibition,[4],73.8% (active)
same,inhibition,[5],15.9% (inactive)
same,activity,[6],52.5%
same,activity,[7],56.5%
